Data on five molecules can be found in PubChem BioAssay.

Molecules are shown by their SMILES. Records with an inconclusive call do not appear. Active and inactive are the calls of the source.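 How the source made its calls, unless noted: active means percent response above a set limit, the screen-wide mean plus 3 SD (cut at about 130% in these data); inactive means the rest.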

Assay [1] in a line: yeast TOR pathway RPL19A-GFP modulators, primary screen, cell-based, S. cerevisiae, multiplex flow cytometry (AID 1862; in the data active means percent of DMSO control GFP below about 86%;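 further: lower values mimic rapamycin by blocking the RPL19A rise seen in DMSO cells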). As to conditions: S. cerevisiae RPL19A-GFP strain, flow cytometry fluorescence, 3 h; at 10 µM; stronger effect = lower value. Background: Flow cytometry measures light scatter and fluorescence of single cells or particles in a stream.
Assay [2] is described as follows: modulators of MEP2-GFP levels in yeast, primary screen, S. cerevisiae, multiplex flow cytometry (AID 1867;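 active means GFP response, as percent of the DMSO control, above the screen-wide mean plus 3 SD, about 139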;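 further: median GFP channel fluorescence of barcode-gated MEP2-GFP cells measured by flow cytometry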). As to conditions: S. cerevisiae MEP2-GFP strain, 3 h, at 10 µM, stronger effect = higher value, 100% means same as DMSO wells.
Assay [3] is described as follows: modulators of CIT2-GFP expression in yeast, primary screen, S. cerevisiae, GFP fusion, multiplex flow cytometry (AID 1870).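 Further: barcoded CIT2-GFP strain pooled with four other GFP strains with rapamycin as positive control; median GFP fluorescence per well over plate mean of DMSO wells so 100% = DMSO.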 As to conditions: 3 h, at 10 µM, stronger effect = higher value.
A short description of assay [4]: modulators of LAP4-GFP expression in yeast, primary screen, S. cerevisiae, multiplex flow cytometry (AID 1873;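 active means GFP signal, as percent of the solvent control, above the screen mean plus 3 SD, about 149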). As to conditions: 3 h, at 10 µM, stronger effect = higher value.
A short description of assay [5]: inhibitors of CD8+ T cell-vesicle binding, pilot screen, LFA-1/ICAM-1 modulator project, MLPCN validation set, flow cytometry (AID 2523;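 active means response below a set limit, under 55% cells CD8-positive and vesicle-bound, and CD8 cells' 90th-percentile brightness under 279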;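 on vesicle binding response: mean PE anti-B7-1 fluorescence of CD8+ cells relative to row control; 100% = QL9-loaded vesicles with DMSO vehicle in the same plate row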). As to conditions: 2C mouse CD8+ T cells, at 7 µM, stronger effect = lower value; double positive events: measured here: CD8+/vesicle+ event percentage.
The target of assay [6] is Integrin beta-1 (Homo sapiens) + Integrin alpha-4 (Homo sapiens) (UniProt P13612+P05556). Kind of assay: inhibition of HUTS-21 binding to VLA-4, pilot screen, VLA-4 allosteric modulator project, U937 cells, HUTS-21 mAb, flow cytometry, validation set (AID 2674;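 active means inhibition above 50%, about 3 SD of the validation set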;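 further: antibody binding induced by the VLA-4 ligand LDV present at three times its Kd; 0% = LDV ligand with antibody and no compound and 100% = antibody without LDV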). As to conditions: HUTS-21 LIBS mAb binding, at 6.7 µM, stronger effect = higher value, binding induced by LDV ligand.
Assay [7] can be described thus: superoxide lowering in aged yeast cells, pilot screen, validation compound set (AID 2706;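 active means superoxide response below 65% of plate, a cut near 3 SD across the whole screen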;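 further: yeast exposed to compound for one week at 30 degrees C before staining; 100% = mean of all compound wells on the same plate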). As to conditions: S. cerevisiae aging, superoxide DHE fluorescence; at 10 µM, stronger effect = lower value.
Assay [8] has as its target Beta-adrenergic receptor kinase 1 (Homo sapiens) (UniProt P25098). The experiment in a line: GRK2 binders displacing RNA aptamer, biochemical, validation, human GRK2, bead flow cytometry (AID 488806;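 active means aptamer binding inhibition above 30%, about 3 SD of noise from non-fluorescent compounds; inactive means inhibition at or below 30%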). As to conditions: bead-bound GRK2, FAM-aptamer displacement, at 10 µM, stronger effect = higher value.
The target of assay [9] is Beta-2 adrenergic receptor (Homo sapiens) (UniProt P07550). Kind of assay: beta2AR agonists driving receptor internalization, pilot screen, cell-based, FAP fluorogen, flow cytometry, validation set (AID 504459;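 active means percent response above 42, roughly 3 SD of non-fluorescent test compounds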;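 further: agonist-driven loss of surface beta2AR via internalization measured by FAP dye flow cytometry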). As to conditions: Am2.2-beta2AR cells, FAP surface receptor flow cytometry; at 10 µM; stronger effect = higher value.
Assay [10] addresses AP-2 complex subunit beta (Homo sapiens) (UniProt P63010). The experiment in a line: inhibitors of arrestin peptide binding to AP2, pilot screen, biochemical, validation set, GST-AP2 beads, flow cytometry (AID 504541;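 active means inhibition above 54%, about 3 SD of non-fluorescent compounds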;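 further: AP2 carries R879A mutation and is captured from E. coli lysate; bead-bound FITC arrestin peptide fluorescence measuring arrestin peptide binding to AP2; 0% = DMSO wells and 100% = excess unlabeled arrestin peptide control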). As to conditions: FITC arrestin peptide, at 10 µM, stronger effect = higher value, AP2 beta2 appendage fragment, R879A mutant.
A short description of assay [11]: yeast V-ATPase proton transport modulators, S. cerevisiae, pHLuorin, HTS validation (AID 504600; in the data active means response above about 15%;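 further: plate controls were DMSO for no effect and reference compound for full effect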). As to conditions: S. cerevisiae pHLuorin cytosolic pH, at 10 µM, stronger effect = higher value.
The test system of assay [12] is anti-desmoglein-3 scFv antibody binding to human DSG3. The experiment in a line: inhibitors of anti-DSG3 scFv binding to DSG3, pilot screen, biochemical, validation compound set, bead-based, flow cytometry (AID 588368;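 active means binding below the plate cutoff, the plate median minus 3 SD, with a reading above zero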;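 further: signal is the median channel fluorescence of bead-bound GFP antibody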). As to conditions: Protein G beads, DSG3-Fc, scFv-GFP binding, at 10 µM, stronger effect = lower value.
Assay [13] can be described thus: inhibitors of fungal efflux pumps CDR1, CDR2, MDR1, pilot screen, validation compound set, multiplex, phenotypic (AID 588506;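 active means efflux inhibition above 0.42, the validation set average plus 4 SD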;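 further: Nile Red retained in cells so higher fluorescence means more efflux inhibition; 0 = negative control wells and 1 = enniatin B 25 µM full block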). As to conditions: S. cerevisiae pump-expressing triplex, Nile Red efflux flow cytometry; at 10 µM; stronger effect = higher value; the pumps come from Candida albicans.
Assay [14] has as its target ATP-binding cassette sub-family B member 6 (Homo sapiens) (UniProt Q9NP58). Kind of assay: ABCB6 transporter inhibitors, pilot screen, K562-ABCB6 cells, flow cytometry, validation set (AID 588550;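 active means inhibition above the screen-wide mean plus 3 SD, about 51%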;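 further: 0% = DMSO wells and 100% = benzethonium chloride 70 µM positive control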). As to conditions: K562-ABCB6 porphyrin accumulation, 1 h, at 10 µM, stronger effect = higher value.
A short description of assay [15]: promoters of myeloid differentiation in arrested cells, primary screen, cell-based, GFP/MAC1 double positive, flow cytometry, validation set (AID 588685;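 active means differentiation response of at least 50%, scaled between solvent and reference control, from cells with both markers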;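 further: compound exposure lasts four days before antibody staining and flow analysis; 0% = DMSO wells and 100% = 5 µM fulvestrant positive control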). As to conditions: ER-HoxA9 marrow cells, stronger effect = higher value, normalized: vehicle 0, fulvestrant 100.
Assay [16] can be described thus: modulators of AGP1-GFP expression in yeast TOR pathway, primary screen, cell-based, multiplex flow cytometry, S. cerevisiae (AID 1887;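 active means GFP signal above the screen-wide mean plus 3 SD, that is over about 124.5% of the solvent control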;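 further: AGP1-GFP fusion strain of S. cerevisiae within a five-strain barcoded multiplex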). As to conditions: 3 h, at 10 µM, stronger effect = higher value.

Sequence of Beta-adrenergic receptor kinase 1 (Homo sapiens) (P25098 whole entry, looked up): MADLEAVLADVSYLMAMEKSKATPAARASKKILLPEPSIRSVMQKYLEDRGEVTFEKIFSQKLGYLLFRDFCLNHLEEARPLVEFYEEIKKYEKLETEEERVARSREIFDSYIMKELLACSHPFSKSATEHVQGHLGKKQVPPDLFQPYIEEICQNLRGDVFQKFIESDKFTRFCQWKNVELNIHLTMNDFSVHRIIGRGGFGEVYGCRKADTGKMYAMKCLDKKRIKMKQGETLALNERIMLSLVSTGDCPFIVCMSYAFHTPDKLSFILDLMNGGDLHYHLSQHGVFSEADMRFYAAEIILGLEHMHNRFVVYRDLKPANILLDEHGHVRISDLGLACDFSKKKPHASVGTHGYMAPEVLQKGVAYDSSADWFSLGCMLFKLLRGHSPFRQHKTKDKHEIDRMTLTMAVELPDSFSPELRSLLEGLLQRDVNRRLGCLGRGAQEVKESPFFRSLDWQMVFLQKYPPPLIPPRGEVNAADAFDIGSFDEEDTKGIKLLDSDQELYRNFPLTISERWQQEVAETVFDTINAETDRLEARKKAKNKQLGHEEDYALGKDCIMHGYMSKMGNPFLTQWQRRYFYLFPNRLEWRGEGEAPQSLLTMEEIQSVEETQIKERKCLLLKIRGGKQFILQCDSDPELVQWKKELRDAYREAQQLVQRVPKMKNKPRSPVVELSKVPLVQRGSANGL
Sequence of Integrin beta-1 (Homo sapiens) + Integrin alpha-4 (Homo sapiens) (P05556 whole entry, looked up): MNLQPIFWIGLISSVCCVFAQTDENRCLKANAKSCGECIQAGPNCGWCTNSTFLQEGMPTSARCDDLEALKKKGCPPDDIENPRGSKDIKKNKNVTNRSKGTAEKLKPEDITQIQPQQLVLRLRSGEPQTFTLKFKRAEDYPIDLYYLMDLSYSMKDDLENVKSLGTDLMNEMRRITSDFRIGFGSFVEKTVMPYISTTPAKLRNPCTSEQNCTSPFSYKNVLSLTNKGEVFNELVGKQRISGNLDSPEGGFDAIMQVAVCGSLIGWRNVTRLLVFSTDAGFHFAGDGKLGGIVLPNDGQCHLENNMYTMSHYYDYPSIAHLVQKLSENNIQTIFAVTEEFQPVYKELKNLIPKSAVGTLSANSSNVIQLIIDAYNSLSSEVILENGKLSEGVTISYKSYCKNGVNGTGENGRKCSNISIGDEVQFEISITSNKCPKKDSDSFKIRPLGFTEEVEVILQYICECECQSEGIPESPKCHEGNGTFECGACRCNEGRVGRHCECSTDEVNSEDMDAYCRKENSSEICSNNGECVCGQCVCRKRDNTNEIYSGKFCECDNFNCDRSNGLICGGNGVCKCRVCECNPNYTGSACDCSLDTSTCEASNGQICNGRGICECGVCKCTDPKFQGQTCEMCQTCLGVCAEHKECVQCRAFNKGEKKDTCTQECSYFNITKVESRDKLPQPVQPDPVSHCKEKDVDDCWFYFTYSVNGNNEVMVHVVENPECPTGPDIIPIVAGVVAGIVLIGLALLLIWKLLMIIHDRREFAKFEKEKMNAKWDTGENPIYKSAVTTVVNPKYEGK
Sequence of Integrin beta-1 (Homo sapiens) + Integrin alpha-4 (Homo sapiens) (P13612 whole entry, looked up): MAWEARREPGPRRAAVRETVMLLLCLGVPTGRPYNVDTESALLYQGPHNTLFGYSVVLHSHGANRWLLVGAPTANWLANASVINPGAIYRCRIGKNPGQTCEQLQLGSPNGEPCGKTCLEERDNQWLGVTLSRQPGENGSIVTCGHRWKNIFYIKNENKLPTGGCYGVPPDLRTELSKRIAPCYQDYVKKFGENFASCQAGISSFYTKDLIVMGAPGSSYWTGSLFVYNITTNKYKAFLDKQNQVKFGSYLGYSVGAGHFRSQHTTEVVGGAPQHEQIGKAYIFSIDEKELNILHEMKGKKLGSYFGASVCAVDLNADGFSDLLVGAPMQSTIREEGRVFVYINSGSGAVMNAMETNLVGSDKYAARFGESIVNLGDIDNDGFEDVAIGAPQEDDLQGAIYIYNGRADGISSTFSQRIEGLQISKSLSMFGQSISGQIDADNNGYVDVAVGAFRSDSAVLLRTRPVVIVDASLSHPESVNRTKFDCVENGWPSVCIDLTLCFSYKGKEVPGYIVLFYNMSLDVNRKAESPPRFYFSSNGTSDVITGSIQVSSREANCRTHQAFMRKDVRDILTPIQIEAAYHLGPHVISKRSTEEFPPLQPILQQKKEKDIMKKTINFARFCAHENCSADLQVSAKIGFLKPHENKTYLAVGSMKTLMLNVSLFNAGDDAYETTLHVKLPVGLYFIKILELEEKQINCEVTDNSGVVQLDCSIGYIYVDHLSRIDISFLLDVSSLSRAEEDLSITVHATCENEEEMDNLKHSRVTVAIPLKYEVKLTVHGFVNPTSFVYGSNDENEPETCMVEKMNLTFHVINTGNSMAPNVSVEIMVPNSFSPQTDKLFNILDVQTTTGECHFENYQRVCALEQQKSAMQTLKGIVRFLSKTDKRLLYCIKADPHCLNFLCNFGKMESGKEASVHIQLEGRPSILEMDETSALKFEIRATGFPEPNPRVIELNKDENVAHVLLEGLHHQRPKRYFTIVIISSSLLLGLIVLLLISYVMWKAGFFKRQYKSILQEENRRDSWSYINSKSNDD
Sequence of ATP-binding cassette sub-family B member 6 (Homo sapiens) (Q9NP58 whole entry, looked up): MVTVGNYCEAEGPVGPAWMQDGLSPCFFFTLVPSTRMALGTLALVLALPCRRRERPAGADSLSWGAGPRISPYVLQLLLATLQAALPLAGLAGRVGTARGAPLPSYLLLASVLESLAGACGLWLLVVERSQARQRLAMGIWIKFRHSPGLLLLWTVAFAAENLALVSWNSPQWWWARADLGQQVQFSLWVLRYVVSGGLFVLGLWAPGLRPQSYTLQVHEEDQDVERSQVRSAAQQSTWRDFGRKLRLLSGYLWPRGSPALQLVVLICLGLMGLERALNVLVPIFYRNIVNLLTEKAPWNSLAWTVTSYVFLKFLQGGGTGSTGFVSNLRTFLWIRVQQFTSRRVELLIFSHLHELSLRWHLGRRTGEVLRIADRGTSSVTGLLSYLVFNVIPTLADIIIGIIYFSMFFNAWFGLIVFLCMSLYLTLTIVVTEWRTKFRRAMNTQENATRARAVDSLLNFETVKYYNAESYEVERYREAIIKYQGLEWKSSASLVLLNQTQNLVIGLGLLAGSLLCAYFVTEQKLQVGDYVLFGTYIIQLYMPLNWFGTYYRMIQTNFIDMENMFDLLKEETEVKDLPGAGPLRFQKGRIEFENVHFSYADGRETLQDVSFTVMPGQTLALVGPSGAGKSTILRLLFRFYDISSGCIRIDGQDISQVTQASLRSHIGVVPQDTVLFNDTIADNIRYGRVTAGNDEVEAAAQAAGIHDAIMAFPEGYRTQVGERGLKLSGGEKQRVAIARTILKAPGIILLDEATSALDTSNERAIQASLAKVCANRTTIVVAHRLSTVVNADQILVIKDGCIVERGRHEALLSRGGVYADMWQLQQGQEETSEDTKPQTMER
Sequence of Beta-2 adrenergic receptor (Homo sapiens) (P07550 whole entry, looked up): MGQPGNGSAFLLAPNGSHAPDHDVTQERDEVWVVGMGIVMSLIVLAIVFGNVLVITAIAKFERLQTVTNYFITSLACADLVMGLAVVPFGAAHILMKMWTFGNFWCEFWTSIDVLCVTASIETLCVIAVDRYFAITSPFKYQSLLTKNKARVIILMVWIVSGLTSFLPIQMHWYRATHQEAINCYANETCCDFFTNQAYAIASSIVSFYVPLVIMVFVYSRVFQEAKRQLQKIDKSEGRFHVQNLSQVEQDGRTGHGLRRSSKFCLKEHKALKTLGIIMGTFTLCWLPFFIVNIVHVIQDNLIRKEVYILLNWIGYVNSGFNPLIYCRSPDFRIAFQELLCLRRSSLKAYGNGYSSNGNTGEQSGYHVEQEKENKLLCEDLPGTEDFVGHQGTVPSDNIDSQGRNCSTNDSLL
Sequence of AP-2 complex subunit beta (Homo sapiens) (P63010 whole entry, looked up, the tested form may be a part, one chain of several): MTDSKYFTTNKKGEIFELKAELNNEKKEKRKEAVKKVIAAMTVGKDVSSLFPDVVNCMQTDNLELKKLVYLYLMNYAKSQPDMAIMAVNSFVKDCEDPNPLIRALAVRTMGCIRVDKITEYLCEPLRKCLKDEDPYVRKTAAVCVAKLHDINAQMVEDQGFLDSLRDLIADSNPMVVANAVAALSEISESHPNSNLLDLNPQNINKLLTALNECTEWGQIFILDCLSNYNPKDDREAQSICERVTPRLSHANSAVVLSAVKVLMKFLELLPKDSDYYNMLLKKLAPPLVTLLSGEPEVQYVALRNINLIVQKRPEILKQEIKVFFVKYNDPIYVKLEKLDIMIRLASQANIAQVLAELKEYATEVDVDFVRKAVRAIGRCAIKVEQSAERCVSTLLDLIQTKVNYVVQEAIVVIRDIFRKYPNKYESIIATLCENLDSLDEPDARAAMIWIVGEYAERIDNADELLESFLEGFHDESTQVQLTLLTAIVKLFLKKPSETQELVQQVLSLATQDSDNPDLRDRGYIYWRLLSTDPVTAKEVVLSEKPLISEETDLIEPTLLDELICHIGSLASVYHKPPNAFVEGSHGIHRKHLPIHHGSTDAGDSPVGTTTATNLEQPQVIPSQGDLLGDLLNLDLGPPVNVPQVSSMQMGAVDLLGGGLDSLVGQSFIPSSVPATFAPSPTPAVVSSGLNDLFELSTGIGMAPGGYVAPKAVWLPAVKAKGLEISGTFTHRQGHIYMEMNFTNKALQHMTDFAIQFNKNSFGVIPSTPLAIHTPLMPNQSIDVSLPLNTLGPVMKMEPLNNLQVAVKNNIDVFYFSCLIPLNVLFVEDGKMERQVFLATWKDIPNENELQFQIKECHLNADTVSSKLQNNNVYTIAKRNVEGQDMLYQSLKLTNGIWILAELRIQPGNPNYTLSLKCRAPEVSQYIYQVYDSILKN

Take `COc1cccc(N2C(=O)[C@H]3C(C(=O)c4cnccn4)=NN[C@H]3C2=O)c1`: the percent of DMSO control GFP in [1] was 93.5% (inactive). Further, the results for the GFP response vs DMSO in assay [2] and in [4] were 123% (inactive) and 79.8% (inactive), respectively. The percent response of DMSO control in assay [3] is 111% (inactive). The double positive events in assay [5] was 63.5%. The vesicle binding response in [5] was 191% (inactive). Further, the figures for the inhibition in assay [6], in assay [10] and in assay [14] were 14.2% (inactive), -1.17% (inactive) and 8% (inactive), respectively. Further, the superoxide response (% of plate) in [7] was 106% (inactive). Moreover, the aptamer binding inhibition in assay [8] was 2% (inactive). Further, the response in [9] is -6.07% (inactive); in assay [11], -1.86% (inactive). For the same molecule, the binding (% of control) in assay [12] was 98.9% (inactive). Besides, in [13], the efflux inhibition (fraction of control) was -0.13 (inactive). Besides, the differentiation response in assay [15] was -4.91% (inactive).
Turning to `CCCNC(=O)NS(=O)(=O)c1ccc(Cl)cc1`, in [1], the percent of DMSO control GFP was 98.2% (inactive). For the same molecule, the GFP response vs DMSO in assay [2] was 104% (inactive); in assay [4], 101% (inactive). Moreover, in assay [3], the percent response of DMSO control was 97.1% (inactive). In addition, in assay [16], the GFP response, % of DMSO was 103% (inactive). This molecule also came in with a double positive events in [5] of 48%. Besides, the inhibition (commonly the relative decrease from the control value, in per cent) in assay [6] is 1.12% (inactive); in [10], 11.1% (inactive); in [14], 2% (inactive). In addition, in [7], the superoxide response (% of plate) is 99.1% (inactive). Further, the aptamer binding inhibition in assay [8] was 2% (inactive). Also, the response is -4.85% (inactive) in assay [9] and -3.28% (inactive) in assay [11]. Besides, the binding (% of control) in [12] is 102% (inactive). Moreover, in assay [13], the efflux inhibition (fraction of control) was -0.02 (inactive). Also, the differentiation response in assay [15] is 8.02% (inactive).
For the molecule `Cc1cc(C(C)(C)C)c(O)c(C)c1CC1=NCCN1`, the percent of DMSO control GFP in assay [1] is 103% (inactive). The GFP response vs DMSO in assay [2] is 116% (inactive); in assay [4] it was 94.1% (inactive). Besides, in assay [3], the percent response of DMSO control is 114% (inactive). Further, the double positive events in [5] stood at 62.9%. In addition, in assay [5], the vesicle binding response was 297% (inactive). Besides, the inhibition in assay [6] was -29.4% (inactive); in assay [10], -0.66% (inactive); in [14], 12% (inactive). In assay [7], the superoxide response (% of plate) is 93.7% (inactive). In addition, the aptamer binding inhibition in [8] was 1% (inactive). Besides, the response in assay [9] is 8.56% (inactive); in assay [11] it was 0.6% (inactive). Further, the binding (% of control) in [12] is 106% (inactive). The efflux inhibition (fraction of control) in assay [13] is 0.34 (inactive). Moreover, the differentiation response in [15] was 7.37% (inactive).
For the molecule `C[N+](C)(C)CCOP(=O)(O)OP(=O)([O-])OC[C@H]1O[C@@H](n2ccc(N)nc2=O)[C@H](O)[C@@H]1O`, in [1], the percent of DMSO control GFP is 101% (inactive). In addition, the GFP response vs DMSO was 113% (inactive) in assay [2] and 82% (inactive) in assay [4]. The percent response of DMSO control in assay [3] is 112% (inactive). The GFP response, % of DMSO in assay [16] was 102% (inactive). This molecule also registered a double positive events in assay [5] of 68.8%. Besides, the inhibition was -12.9% (inactive) in assay [6], -4.05% (inactive) in assay [10] and 10% (inactive) in assay [14]. The superoxide response (% of plate) in assay [7] is 89.1% (inactive). For the same molecule, in assay [8], the aptamer binding inhibition is 2% (inactive). Moreover, the figures for the response in assay [9] and in assay [11] were 3.17% (inactive) and -1.87% (inactive), respectively. The binding (% of control) in [12] was 101% (inactive). Further, the efflux inhibition (fraction of control) in assay [13] was -0.17 (inactive). In addition, the differentiation response in assay [15] was -7.37% (inactive).
On to `COc1ccc(-c2nc(C)c(C(C)=O)n2O)cc1OC`, for which, in [1], the percent of DMSO control GFP was 92.6% (inactive). Further, the GFP response vs DMSO in [2] was 106% (inactive); in assay [4], 78.1% (inactive). In addition, the percent response of DMSO control in assay [3] is 114% (inactive). The same molecule displayed a double positive events in assay [5] of 52.4%. Besides, the vesicle binding response in assay [5] is 110% (inactive). The figures for the inhibition in assay [6], in [10] and in [14] were 5.49% (inactive), -13.1% (inactive) and 11% (inactive), respectively. For the same molecule, in [7], the superoxide response (% of plate) is 97.4% (inactive). Also, the aptamer binding inhibition in [8] is 2% (inactive). Besides, the figures for the response in assay [9] and in assay [11] were -10.4% (inactive) and 1.53% (inactive), respectively. In addition, the binding (% of control) in assay [12] is 103% (inactive). For the same molecule, the efflux inhibition (fraction of control) in assay [13] is 0.01 (inactive). The differentiation response in assay [15] is 0% (inactive).
